Active and inactive are the calls of the source. The call rests on the fitted dose curve; in most records, active means well fitted activation curve with a large enough effect; inconclusive means small, poorly fitted or top-dose-only effect; inactive means flat fitted curve, though single readings scatter.

This assay is described as follows: Cellular Toxicity (caspase-3) SK-N-SH (AID 661). Particulars: SK-N-SH caspase-3 activation, qHTS, DMSO as zero, staurosporine as full; series mostly up to 91.7 µM. The source says:
NIH Chemical Genomics Center [NCGC]
NIH Molecular Libraries Screening Centers Network [MLSCN]
National Institutes of Environmental Health Sciences [NIEHS]
National Toxicology Program [NTP]
We have developed a 1536-well cell-based assay for quantitative high throughput screening (qHTS) against a number of cell lines to determine in vitro caspase 3/7 activity of small molecules. This particular assay uses the SK-N-SH cell line which is derived from human neuroblastoma.
NCGC Assay Protocol Summary:
The Caspase-Glo 3/7 assay (Promega) is a homogeneous method to measure caspase-3 and caspase-7 activities in cultured cells. The quantitation of caspase 3/7 activity is based on the cleavage of a peptide-aminoluciferin substrate. After caspase cleaves the substrate the free aminoluciferin is liberated and serves as the substrate of luciferase, which generates the light. The luminescent signal is proportional to amount of caspase 3/7 activity present.
Using the Caspase-Glo 3/7 assay, the amount of caspase 3/7 activity was measured in the SK-N-SH cell line with complete culture medium following compound treatment for 16 hours. The assay was performed in opaque white 1536-well plates. In the screen, tamoxifen and staurosporine were used as positive controls. Library compounds were measured for their ability to cause the activation of caspase 3/7 in the cell line, as reflected by an increase in luminescence signal, in a concentration-dependent manner. Data were normalized to the controls for basal activity (DMSO only) and 100% stimulation (10 uM staurosporine). AC50 values were determined from concentration-response data modeled with the standard Hill equation.
qHTS protocol for caspase 3/7 assay in SK-N-SH cells
[Step] [Parameter] [Value] [Description]
1. Reagent; 5 uL; 1500 SK-N-SH cells/well
2. Time; 5 hr; 37 °C incubation
4. Controls; 23 nL; Tamoxifen 0.23 uM to 100 uM & staurosporine 1.4 pM to 100 uM
5. Time; 16 hr; 37 °C incubation
6. Reagent; 5 uL; Caspase-Glo 3/7 reagent
7. Time; 1 hr; Room Temperature
8. Detection; Luminescence; Viewlux plate reader
Keywords: caspase 3/7, apoptosis, SK-N-SH cell line, luminescence, NTPHTS, NTPHTS_NCGC, NIEHS, EPA, DSSTox, MLSMR, MLSCN, NIH Roadmap, qHTS, NCGC
(In general: qHTS replaces the single test concentration by a dilution series.)
Regarding `COC(=O)CC#N`, the call was inactive.

For the molecule `O=C(O)c1cccc([N+](=O)[O-])c1`, the outcome was inactive.

For `CC(C)C=O`, the molecule was called inactive.

In the case of `CCCCCCC(=O)O`, the molecule was classed as inactive.

With `Nc1ccccc1S(=O)(=O)O`, the outcome was inactive.

With `Cc1cccc2cccnc12`, the result was inactive.

For the molecule `C[C@@H]1O[C@@H](O[C@@H]2[C@@H](O)[C@H](OCCc3ccc(O)c(O)c3)O[C@H](CO[C@@H]3O[C@H](CO)[C@@H](O)[C@H](O)[C@H]3O)[C@H]2OC(=O)/C=C/c2ccc(O)c(O)c2)[C@H](O)[C@H](O)[C@H]1O`, the molecule was called inactive.

`CC(C)C(C)C`: the call was inactive.

As for `COC(=O)c1ccccc1`, the molecule was called inactive.

Turning to `Cc1ccccc1C#N`, the call was inactive.

Consider `CC/C=C1/OC(=O)c2ccccc21`, for which the molecule was called inactive.

In the case of `CC(=O)c1nccs1`, the molecule was called inactive.

`COc1ccc(N)c(OC)c1`: the molecule was classed as inactive.

For the molecule `C=Cc1ccccc1C=C`, the call was inactive.

`O=C(O)c1ccccc1C(=O)O`: the result was inactive.

Regarding `CCOC(=O)C(C)C(C)=O` (stereo not given), the result was inactive.

In the case of `O=[N+]([O-])c1c(Cl)cc(Cl)cc1Cl`, the molecule was classed as inactive.

With `NC(=O)/N=N/C(N)=O`, the call was inactive.

For the molecule `CCCCCCCCCCCCC1CO1` (stereo not given), the call was inactive.

With `CCCCC(CC)COC(=O)CCCCC(=O)OCC(CC)CCCC` (stereo not given), the molecule was called inactive.

`CC(=O)Nc1cccc(N)c1`: the call was inactive.

Regarding `CC1(N)CCC(C(C)(C)N)CC1` (stereo not given), the molecule was called inactive.

Consider `Cc1ccc(C)o1`, for which the molecule was classed as inactive.

Take `CCCCOCCOCCSC#N`: the call was inactive.

In the case of `Cc1ccc(CO)cc1`, the call was inactive.

As for `Cc1ccc(C(C)(C)C)cc1`, the outcome was inactive.

Turning to `CC(C)N=C=NC(C)C`, the result was inactive.

`CCOC(C)(C)C`: the molecule was classed as inactive.

For `CCOc1ccccc1N`, the call was inactive.

Regarding `C=C(C)C(=O)OCCCCCC`, the outcome was inactive.

Consider `NC(=O)c1cccc([N+](=O)[O-])c1`, for which the result was inactive.

`C(=C/c1ccccc1)/c1ccccc1`: the molecule was called inactive.

With `CCCCN(CCO)CCCC`, the molecule was classed as inactive.

Turning to `CCCCC(CC)CNCC(CC)CCCC` (stereo not given), the molecule was called inactive.

As for `CC(C=O)Cc1ccc(C(C)(C)C)cc1` (stereo not given), the molecule was called inactive.

In the case of `O=C1CCC(=O)O1`, the molecule was called inactive.

Take `CC(=O)c1ccccn1`: the molecule was called inactive.

As to `C=CCCC`, the call was inactive.

Consider `CNC(=O)c1ccccc1`, for which the outcome was inactive.

Turning to `Cc1cscn1`, the result was inactive.

Source of the values: PubChem BioAssay (NCATS).
